Measurements taken from publication PMC4552634, “A New Set of Chemical Starting Points with Plasmodium falciparum Transmission-Blocking Potential for Antimalarial Drug Discovery” (PLoS ONE, 2015).
Hit rate of the full screen: of about 13,000 compounds, about 3,200 (25%) showed an effect of 50% or more. This is one part of the list. Square brackets hold non-standard residues; d marks the D form. Peptide text beside a SMILES is read from it. * marks the point of attachment. Butanoyl(4-(4-HOPh)) = O=C(CCCc1ccc(O)cc1)*

Tested on: P. falciparum stage V gametocytes
Design: BacTiter-Glo ATP luminescence viability of purified stage V gametocytes in 384-well plates, per cent inhibition versus DMSO
Details: 48 h, 5 µM; inhibitor

SMILES | % Inhibition
COc1ccc(-c2cnc3[nH]cc(-c4ccc(C(=O)O)c(C)c4)c3c2)cn1 [TCMDC-136360] | 34.92%
CCCCNc1c(CC)c(C)c(C#N)c2nc3ccccc3n12 [TCMDC-125729] | 72.07%
COc1ccc2nccc([C@@H](O)CN3CCC(NCc4cc5oc(=O)n(C)c5cc4F)CC3)c2c1 [TCMDC-141144] | -1.57%
O=C(Nc1ccc(-c2ccccc2)cc1)Nc1cccc(Cn2ncc(N3CCNCC3)c(Cl)c2=O)c1 [TCMDC-141920] | -37.77%
Cc1cccc2nc(-c3ccc(-c4cccc(NC(=O)CCc5c[nH]cn5)c4)s3)[nH]c12 [TCMDC-132161] | 5.175%
NC(N)=NC(=O)Nc1cc(Cl)c(Cl)c(Cl)c1 [TCMDC-137465] | -8.846%
CCOc1c(N2CCN(CCCCNC(=O)c3ccc(NC(=O)c4ccc(Cl)cc4)cc3)CC2)ccc2ccccc12 [TCMDC-138522] | 6.305%
CCC(CC)N1CCN(CC(=O)Nc2ccc([N+](=O)[O-])cc2C(=O)Nc2cccc(OC)c2)CC1 [TCMDC-123679] | -23.44%
CC(=O)Nc1cccc(CN(Cc2ccc(-c3ccc(CNCc4cccnc4)cn3)cc2)C(=O)Cc2cccnc2)c1 [TCMDC-141604] | -7.365%
CS(=O)(=O)CCNCc1ccc(-c2cc3c(Nc4ccc(OCc5cccc(F)c5)c(Cl)c4)ncnc3s2)[nH]1 [TCMDC-135511] | -19.72%
Cc1ccc2c(=O)n(C)c(=O)n(C)c2n1 [TCMDC-123937] | 60.67%
Cc1cc(CNC(=O)[C@H](CC2CCCCC2)Nc2ccc(C#N)c3ccccc23)c(C(F)(F)F)o1 [TCMDC-136628] | -91.12%
O=C(O)C(F)(F)F.c1cc(CNCC2CCCO2)cc(-c2ccc(-c3nc4ccccc4[nH]3)s2)c1 (stereo not drawn) [TCMDC-133107] | -4.99%
COc1ccc(-c2csc(C(=O)NC3CCC(N4CCC(c5ccccc5C)CC4)CC3)c2)cc1 (stereo not drawn) [TCMDC-134109] | 30.06%
Cc1ccc(C(=O)Nc2ccc(F)cc2)cc1-c1nc(NC2CC(C)(C)NC(C)(C)C2)nc2c1ccc(=O)n2-c1c(F)cccc1F [TCMDC-135391] | 95.1%
O=C(Nc1ccc(CN2CCN(S(=O)(=O)c3cccc(Cl)c3)CC2)cc1)c1cccs1 [TCMDC-136319] | 27.89%
O=C(NCc1ccc(Cl)c(Cl)c1)[C@H]1CNCCN1C(=O)c1ccccc1 [TCMDC-141240] | 16.71%
N#Cc1cccc(Nc2nccc(Nc3ccc(Oc4ccccc4)cc3)n2)c1 [TCMDC-138558] | -36.77%
CSc1ccc(CN2CCC(CNC(=O)c3cc(-c4ccccc4F)cs3)C2)cc1.O=C(O)C(F)(F)F (stereo not drawn) [TCMDC-134460] | 78.38%
N#Cc1ccc2nc(-c3cc(-c4cccc(F)c4)cnc3N)[nH]c2c1 [TCMDC-133133] | -54.5%
CCN(CCS(C)(=O)=O)Cc1ccc(-c2ccc3ncnc(Nc4ccc(OCc5cccc(F)c5)c(Cl)c4)c3c2)o1 [TCMDC-138533] | -31.95%
COc1ccc(-c2ccccc2CNc2nc(NCCc3ccc(O)cc3)nc(N3CCNCC3)n2)cc1 [TCMDC-133785] | 16.29%
COc1ccc(CCn2c(=N)c(C(=O)NCc3ccc(C)cc3)cc3c(=O)n4ccccc4nc32)cc1 [TCMDC-124475] | 27.16%

SMILES | % Inhibition
Oc1cccc2c1CC(NCc1ccccc1)CC2 (stereo not drawn) [TCMDC-137987] | 8.096%
O=C(Nc1ccc(C(F)(F)F)cc1)c1ccc(S(=O)(=O)NC2CCN(Cc3ccccc3)C2)cc1 (stereo not drawn) [TCMDC-133675] | 7.046%
Cc1cc(O)nc(NC(=N)NOCc2ccccc2)n1 [TCMDC-131683] | 7.113%
O=C(CC(c1ccccc1)c1ccccc1O)N1CCOCC1 (stereo not drawn) [TCMDC-125747] | -30.1%
CCN(CC)/C(=N/C(=N)NCc1cccc(Cl)c1)NCCCCCCN/C(=N\C(=N)NCc1cccc(Cl)c1)N(CC)CC [TCMDC-131820] | 122%
Cc1cc(N2CCN(CC3CCN(C)CC3)CC2)nc(Nc2ccc(Cl)cc2)n1 [TCMDC-137012] | 55.47%
CCC(CC)CN1C(=O)C(C)(c2ccccc2)N=C1N (stereo not drawn) [TCMDC-137051] | 1.821%
Cc1ccc(NC(=O)c2ccc(N3CCC(c4ccccc4C)CC3)nc2)cc1 [TCMDC-134594] | 8.038%
O=C(Nc1ccc(-c2ccccc2)s1)N[C@H]1CCN(Cc2ccc(OCCCN3CCCCC3)cc2)C1 [TCMDC-141789] | 86.03%
Cc1cc(C(=O)NCc2ccc(-c3c(C)noc3C)cc2)n(-c2ccc(Cl)cc2)n1 [TCMDC-133781] | 35.85%
Cc1cc(OCC2CCCO2)c2cc(NC(=O)C(=O)Nc3ccc4nc(C)cc(OCC5CCCO5)c4c3)ccc2n1 (stereo not drawn) [TCMDC-139970] | -0.178%
O=C(Nc1ccc(N2CCN(Cc3ccccc3Cl)CC2)cc1)c1ccc([N+](=O)[O-])o1 [TCMDC-125230] | 2.358%
O=S(=O)(Nc1cc2c(cc1O)CCNCC2)c1ccc(-c2ccc(Cl)cc2)cc1 [TCMDC-141497] | -93.89%
CCN(CC)CC#Cc1ccc2[nH]c(C)c(Cl)c(=O)c2c1 [TCMDC-136162] | 0.7622%
CCCC(CNCc1ccccc1)CNc1cc(=O)c2ccccc2[nH]1 (stereo not drawn) [TCMDC-139434] | 43.59%
CC1CC1C(=O)NC1CCN(CC2(c3ccccc3)CCCCC2)CC1 (stereo not drawn) [TCMDC-124831] | 61.7%
COc1ccc([N+](=O)[O-])cc1N(Cc1ccccc1-c1ccccc1)S(=O)(=O)c1ccc(C(F)(F)F)cc1[N+](=O)[O-] [TCMDC-141596] | 92.47%
O=C(NCC(=O)N1CCC[C@H]1C(=O)O)[C@@H](Cc1ccccc1)NC(=O)[C@@H]1CCCN1C(=O)CCCc1ccc(O)cc1 [TCMDC-141970] ({Butanoyl(4-(4-HOPh))}-P[dF]GP-OH) | -16.67%
COc1ccc2c(N/N=C/c3ccccc3[N+](=O)[O-])cc(C)nc2c1 [TCMDC-142088] | -15.58%
CC(CNc1ccnc(Nc2ccc3[nH]c(=O)[nH]c3c2)n1)c1ccccc1 (stereo not drawn) [TCMDC-136806] | -16.39%
Cc1cccc2nc(-c3ccc(-c4cccc(NC(=O)c5cncn5C)c4)s3)[nH]c12 [TCMDC-137068] | 78.66%
C=CCn1c(=N)n(CC(O)c2ccc(Cl)c(Cl)c2)c2ccccc21 (stereo not drawn) [TCMDC-125726] | 57.07%
Cc1cccc2[nH]c(-c3ccc(-c4ccc(NC(=O)NCc5cccc(F)c5)cc4)cc3)nc12 [TCMDC-133294] | -5.117%

SMILES | % Inhibition
CC(C)NCc1ccc(-c2cccc(-c3nc4ccccc4[nH]3)c2)cc1 [TCMDC-132550] | -10.92%
NCCNc1ccnc2cc(Cl)ccc12 [TCMDC-125850] | 23.17%
COc1ccc2ncc(F)c(CCN3CC(O)C(CNCc4ccc5ccccc5c4)C3)c2n1 (stereo not drawn) [TCMDC-136528] | 43.95%
Cc1nc(Nc2ccncc2)cc(-c2ccncc2)n1 [TCMDC-124589] | -12.99%
FC(F)(F)c1ccccc1OCc1cc(-c2ccncc2)c(COc2ccccc2C(F)(F)F)cc1C1=CCNCC1 [TCMDC-134498] | 112.2%
CCc1ccc(C2CCN(CCCCNC(=O)c3ccc(NC(=O)c4ccc(Cl)cc4)cc3)CC2)c(OCC(=O)OC)c1 [TCMDC-138707] | 40.9%
CCCCCCN1CCN(Cc2cccc(NC(=O)c3ccc(Cl)c(Cl)c3)c2)CC1 [TCMDC-134617] | -46.23%
O=C(/C=C/c1ccc(Cl)cc1)NCCCCCN1CCCN(C(=O)Nc2ccc(Cl)c(C(F)(F)F)c2)CC1 [TCMDC-136100] | -19.2%
CN(C)CCN1CCN(Cc2cccc(-c3csc(-c4nc5ccccc5[nH]4)c3)c2)CC1 [TCMDC-133793] | 29.26%
Cl.OCCNc1nc(Nc2ccc(F)cc2)nc2ccccc12 [TCMDC-123640] | -1.104%
CC(C)(C)C1CCC(C(=O)c2ccc3ccccc3c2O)CC1 (stereo not drawn) [TCMDC-137495] | 11.22%
CC(Cc1ccc(OCCN2CCN(c3ccc(Cl)cc3)CC2)cc1)NCC(O)c1cccc(C(F)(F)F)c1 (stereo not drawn) [TCMDC-131530] | 29.05%
CCc1ccc(NC(=O)N(CCCN2CCN(C)CC2)Cc2csc(-c3ccc(CNCc4ccccc4)cc3)n2)cc1 [TCMDC-141641] | 9.107%
CCOc1ccc(-c2nonc2NC(=O)c2ccc(OC(C)C)cc2)cc1OCC [TCMDC-125276] | 7.159%
CCC(CC(C)C(=O)O)=C(c1ccccc1)c1ccccc1 (stereo not drawn) [TCMDC-131707] | -2.137%
CCC1(C)CC(CCNCc2ccccc2O)(c2ccccc2OC)CCO1 (stereo not drawn) [TCMDC-125080] | 19.87%
COc1cc(CNC[C@@H](O)[C@H](Cc2ccccc2)NC(=O)c2cc(C3CCCC3)cc(N3CCCCS3(=O)=O)c2)cc(OC)c1 [TCMDC-134561] | 14.07%
COc1ccc2nc(C)cc(NCc3ccc4ccccc4c3)c2c1.Cl [TCMDC-138977] | 6.085%
O=[N+]([O-])c1cccc(CNCC2CCN(CC3CCCCC3)CC2)c1 [TCMDC-139468] | 9.865%
O=C(/C=C/c1ccc(Cl)c(Cl)c1)NCCCCCCN1CCCN(C(=O)Nc2ccc(Cl)c(C(F)(F)F)c2)CC1 [TCMDC-135935] | 84.32%
c1ccc(Oc2ccc(Nc3ccnc4cc(-c5ccc(CN6CCOCC6)o5)ccc34)cc2)nc1 [TCMDC-138424] | 11.61%
Oc1ccc2nc(NCCCc3ccccc3)nc(NCCc3ccccc3)c2c1 [TCMDC-138406] | 91.92%
Cc1cnc(C(=O)Nc2cccc(-c3csc(-c4nc5ccccc5[nH]4)c3)c2)cn1 [TCMDC-132401] | -83.32%
